The values that follow come from PubChem BioAssay (NCI).

SMILES strings stand for the structures. Values joined by “and” are separate entries in the source; they are usually repeats but may differ in a detail not shown here. Identical values can stand only once. This is part of a sample that, as a whole, favours compounds with a hit. Of some 83,000 tested, about 20% had one in any assay.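 Treatment: one concentration, 48 hours, 96-well format. Scoring: percent growth, with anything below 10 considered active.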 Values without a mark were called inactive. Active and inactive are the calls of the source.

For one experiment, the system named is OVCAR-3 ovarian. As to the kind of experiment: NCI-60 one-dose screen, 48 h (100 = growth as untreated, 0 = no growth, -100 = all killed). Conditions: 10 µM unless noted.
Regarding `N#CCCc1ccccc1`, the growth was 119%.
The same measure, in the same setting: then `CNC(=O)O/N=C(\SC)C(=O)N(C)C`, with 107%; and `CCC1(CCSC#N)C(=O)NC(=O)NC1=O`, with 105%.
The same measure, in the same setting: then `Oc1ccccc1C=NCCN=Cc1ccccc1O.[Fe]`, with 112%; and `CCCCCCCCCCCCCCCC[N+](C)(C)C`, with -85.4% (active) and -1.42% (active).
Same read-out and setting: then `C[N+]1(C)CCCC1c1cccnc1` (stereo not given), with 108%.

A further experiment concerns HS 578T breast. The description is as above. As to conditions: 10 µM unless noted.
Regarding `CCOC(=O)C1C(C=C(C)C)C1(C)C` (stereo not given), the growth is 115%.
The same measure, in the same setting: then `O=C/C=C/c1ccco1`, with 107%.
On the same count and under the same terms, for `Cn1cc(-c2csc(-c3cn(CCCCN4CCOCC4)c4ccc(F)cc34)n2)c2cccnc21` the value was 41.1%.
The same measure, in the same setting: for `CC(=O)Nc1nc2c(s1)C1=CC[C@H]3[C@@H]4CC[C@H](OC(C)=O)[C@@]4(C)CC[C@@H]3[C@@]1(C)CC2` the value was 39%; for `C[C@]12CC[C@H](O)C[C@@H]1CC[C@@H]1[C@@H]2CC[C@]2(C)OC(=O)CC[C@@H]12`, 111%.
As to `C[C@]12CCc3sc(Nc4ccc(O)cc4)nc3C1=CC[C@@H]1[C@@H]2CC[C@]2(C)C(=O)CC[C@@H]12`, the growth is 53.6%.
The same measure, in the same setting: for `O=C(O)C(Br)CBr` (stereo not given) the value was 111%; for `Cc1cc[c-]cc1.Fc1c[c-]c(-c2ccccn2)c(F)c1.N#CCC[PH+](CCC#N)c1ccccc1.[Pt+2]`, 40.6%; for `O=P(O)(Nc1ccccc1)Nc1ccccc1`, 94.5%.
Still for that read-out and setting: for `Cc1cc(N(CCCl)CCCl)ccc1C=Nc1ccc(-c2csc(-c3ccccc3)n2)cc1` the value was 107%; for `Oc1ccccc1C=NCCN=Cc1ccccc1O`, 106%.
Same read-out and setting: then `COC12CC3(C)C(C4=CC(=O)OC4)CCC3(O)C3CCC4=CC(=O)CCC4(CO1)C32` (stereo not given), with 103%; and `CC12CCC3C(CCC4CC(O)CCC43C)C1CCC2=O` (stereo not given), with 81.9%; and `COc1cc(-c2ccc(N)c(OC)c2)ccc1N`, with 105%.
In the case of `COc1ccn(C)c(=O)c1C#N`, the growth was 105%.
Same read-out and setting: for `CCCCCCCCCCCCCCCC[N+](C)(C)Cc1ccccc1` the value was 8.98% (active) and -27.8% (active).
On the same count and under the same terms, for `Cc1nc2ccccc2c(=O)n1-c1ccccc1F` the value was 100%.
Regarding `C[C@]12CC[C@H]3[C@@H](C[C@@H]4SC(Nc5ccccc5)=N[C@@]45C/C(=N/O)CC[C@]35C)[C@@H]1CCC2=O`, the growth was 65.2%.
As to `N#CCN(CC#N)[N+](=O)[O-]`, the growth is 89.5%.
Consider `O=C(O)c1ccccc1N(CCO)CCCl`, for which the growth was 120%.
The same measure, in the same setting: then `O=[N+]([O-])c1cc(Cl)c(Cl)cc1Cl`, with 95.9%; and `CN1[C@@H](CC(=O)c2ccccc2)CCC[C@H]1CC(=O)c1ccccc1`, with 83%; and `O=Cc1cn(Cc2ccccc2)c2ccccc12`, with 150%.
Same read-out and setting: then `OCCN=Cc1c[nH]c2ccccc12`, with 97.5%; and `C=CC[PH+](c1ccccc1)c1ccccc1.C=CC[PH+](c1ccccc1)c1ccccc1.[Pt+2].[S-]c1nc2ccccc2[nH]1.[S-]c1nc2ccccc2[nH]1`, with -16.6% (active).
On the same count and under the same terms, for `O=NN1CCCCC1` the value was 97.3%; for `COC(=O)C1=CCCN(C)C1`, 104% and 117%.
With `CC[C@H](C)[C@H](NC(=O)[C@H]1CCCCN1C)C(=O)N(C)[C@H](C[C@@H](OC(C)=O)c1cccc(C(=O)N[C@@H](Cc2ccccc2)C[C@H](C)C(=O)OC)n1)C(C)C`, the growth was 19.9%.
Same read-out and setting: for `CC1(C)CN=C(NN=C(/C=C/c2ccc(C(F)(F)F)cc2)/C=C/c2ccc(C(F)(F)F)cc2)NC1` the value was -38% (active); for `Cc1ccc(P(=O)(O)O)cc1`, 97.7%.
Same read-out and setting: then `Nc1ccc2c(c1)Cc1cc(N)ccc1-2`, with 84.4%; and `N#CCCc1ccccc1`, with 118%.
`CNC(=O)O/N=C(\SC)C(=O)N(C)C`: the growth was 96.4%.
Take `CCC1(CCSC#N)C(=O)NC(=O)NC1=O`: the growth was 106%.
Still for that read-out and setting: for `Oc1ccccc1C=NCCN=Cc1ccccc1O.[Fe]` the value was 77.3%; for `CCCCCCCCCCCCCCCC[N+](C)(C)C`, -24.3% (active) and 2.19% (active); for `C[N+]1(C)CCCC1c1cccnc1` (stereo not given), 89.2%.

Another experiment concerns NCI/ADR-RES ovarian. Described as above. As to conditions: 10 µM unless noted.
As for `CCOC(=O)C1C(C=C(C)C)C1(C)C` (stereo not given), the growth was 99.1%.
Still for that read-out and setting: for `O=C/C=C/c1ccco1` the value was 109%; for `Cn1cc(-c2csc(-c3cn(CCCCN4CCOCC4)c4ccc(F)cc34)n2)c2cccnc21`, 76.8%.
Regarding `CC(=O)Nc1nc2c(s1)C1=CC[C@H]3[C@@H]4CC[C@H](OC(C)=O)[C@@]4(C)CC[C@@H]3[C@@]1(C)CC2`, the growth is 43.4%.
Same read-out and setting: then `C[C@]12CC[C@H](O)C[C@@H]1CC[C@@H]1[C@@H]2CC[C@]2(C)OC(=O)CC[C@@H]12`, with 101%; and `C[C@]12CCc3sc(Nc4ccc(O)cc4)nc3C1=CC[C@@H]1[C@@H]2CC[C@]2(C)C(=O)CC[C@@H]12`, with 68.6%; and `O=C(O)C(Br)CBr` (stereo not given), with 101%.
On the same count and under the same terms, then `Cc1cc[c-]cc1.Fc1c[c-]c(-c2ccccn2)c(F)c1.N#CCC[PH+](CCC#N)c1ccccc1.[Pt+2]`, with 55.3%; and `O=P(O)(Nc1ccccc1)Nc1ccccc1`, with 76.9%.
In the case of `Cc1cc(N(CCCl)CCCl)ccc1C=Nc1ccc(-c2csc(-c3ccccc3)n2)cc1`, the growth is 82.4%.
Still for that read-out and setting: for `Oc1ccccc1C=NCCN=Cc1ccccc1O` the value was 103%; for `COC12CC3(C)C(C4=CC(=O)OC4)CCC3(O)C3CCC4=CC(=O)CCC4(CO1)C32` (stereo not given), 113%; for `CC12CCC3C(CCC4CC(O)CCC43C)C1CCC2=O` (stereo not given), 163%.
Still for that read-out and setting: for `COc1cc(-c2ccc(N)c(OC)c2)ccc1N` the value was 105%.
As to `COc1ccn(C)c(=O)c1C#N`, the growth was 102%.
Same read-out and setting: then `CCCCCCCCCCCCCCCC[N+](C)(C)Cc1ccccc1`, with 82.4% and 83.6%; and `Cc1nc2ccccc2c(=O)n1-c1ccccc1F`, with 112%; and `C[C@]12CC[C@H]3[C@@H](C[C@@H]4SC(Nc5ccccc5)=N[C@@]45C/C(=N/O)CC[C@]35C)[C@@H]1CCC2=O`, with 86.2%.
Take `N#CCN(CC#N)[N+](=O)[O-]`: the growth was 110%.
On the same count and under the same terms, then `O=C(O)c1ccccc1N(CCO)CCCl`, with 95.1%; and `O=[N+]([O-])c1cc(Cl)c(Cl)cc1Cl`, with 102% and 104%; and `CN1[C@@H](CC(=O)c2ccccc2)CCC[C@H]1CC(=O)c1ccccc1`, with 99%.
On the same count and under the same terms, then `O=Cc1cn(Cc2ccccc2)c2ccccc12`, with 82.1%; and `OCCN=Cc1c[nH]c2ccccc12`, with 100%; and `C=CC[PH+](c1ccccc1)c1ccccc1.C=CC[PH+](c1ccccc1)c1ccccc1.[Pt+2].[S-]c1nc2ccccc2[nH]1.[S-]c1nc2ccccc2[nH]1`, with 88.4%.
The same measure, in the same setting: for `O=NN1CCCCC1` the value was 110%.
For `COC(=O)C1=CCCN(C)C1`, the growth was 107% and 115%.
The same measure, in the same setting: then `CC[C@H](C)[C@H](NC(=O)[C@H]1CCCCN1C)C(=O)N(C)[C@H](C[C@@H](OC(C)=O)c1cccc(C(=O)N[C@@H](Cc2ccccc2)C[C@H](C)C(=O)OC)n1)C(C)C`, with 13.4%.
On the same count and under the same terms, for `CC1(C)CN=C(NN=C(/C=C/c2ccc(C(F)(F)F)cc2)/C=C/c2ccc(C(F)(F)F)cc2)NC1` the value was -68.4% (active).
On the same count and under the same terms, then `Cc1ccc(P(=O)(O)O)cc1`, with 106%.
Turning to `Nc1ccc2c(c1)Cc1cc(N)ccc1-2`, the growth was 96.2%.
Same read-out and setting: for `N#CCCc1ccccc1` the value was 104%.
Same read-out and setting: for `CNC(=O)O/N=C(\SC)C(=O)N(C)C` the value was 96.4%; for `CCC1(CCSC#N)C(=O)NC(=O)NC1=O`, 104%.
The same measure, in the same setting: then `Oc1ccccc1C=NCCN=Cc1ccccc1O.[Fe]`, with 104%.
Consider `CCCCCCCCCCCCCCCC[N+](C)(C)C`, for which the growth is 51.9% and 82.5%.
On the same count and under the same terms, for `C[N+]1(C)CCCC1c1cccnc1` (stereo not given) the value was 111%.
